Experimental findings from PubChem BioAssay (EPA / NIEHS) are described below.

Each structure is given as a SMILES string. Results filed as inconclusive are left out. Calls of active or inactive are those of the source. The calls were made as follows: active = hit-call score of the fitted dose curve at least 0.9, where 1 is the maximum; inconclusive = response in the unintended direction; inactive = score below 0.9.

Cellular tumor antigen p53 (Homo sapiens), sequence (P04637 whole entry, looked up): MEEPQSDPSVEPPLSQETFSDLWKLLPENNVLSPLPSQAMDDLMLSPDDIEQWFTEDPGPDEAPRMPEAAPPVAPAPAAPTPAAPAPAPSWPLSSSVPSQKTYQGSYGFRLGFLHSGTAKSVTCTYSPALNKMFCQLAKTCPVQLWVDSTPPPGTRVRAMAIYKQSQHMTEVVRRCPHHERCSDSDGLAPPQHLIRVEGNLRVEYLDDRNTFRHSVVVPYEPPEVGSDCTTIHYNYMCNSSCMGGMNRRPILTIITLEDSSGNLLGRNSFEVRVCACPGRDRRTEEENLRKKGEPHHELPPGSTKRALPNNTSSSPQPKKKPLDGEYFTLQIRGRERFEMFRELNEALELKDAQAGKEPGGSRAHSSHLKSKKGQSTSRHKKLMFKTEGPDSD

The target of one test is Cellular tumor antigen p53 (Homo sapiens) (UniProt P04637). As to the kind of experiment: TOX21_p53_BLA_p5_ratio: Tox21 HCT-116 p53 Agonism Beta-lactamase Assay, Ratio, Phase 5 (AID 2283599). In a few lines:
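HCT-116 p53-bla cells (4000/well) plated 5 h, dosed with compound (217-fold DMSO dilution) for 16 h at 37 C; CCF4-AM substrate 2 h at room temperature. Activity is the 460/530 nm emission ratio (405 nm excitation), fitted in gain-of-signal direction versus DMSO.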
Consider `NS(=O)(=O)c1cc2c(cc1Cl)NC(C(Cl)Cl)NS2(=O)=O` (stereo not given), for which the outcome was inactive.
Take `CN1CCN(C(c2ccccc2)c2ccccc2)CC1`: the outcome was inactive.
Same read-out and setting: for `CC(C)OC(=O)CCC(=O)OC(C)C` the value was “inactive”; for `CCOCC(O)COc1ccc(NC(=O)CC[S+](C)C)cc1` (stereo not given), “inactive”.
Still for that read-out and setting: as for `C[C@]12CC[C@@H]3c4ccc(OC(=O)c5ccccc5)cc4CC[C@H]3[C@@H]1CC[C@@H]2O`, the entry is “inactive”; as for `NC(=O)OC[C@@H]1[C@H](NC(=O)/C(=N\OCC(=O)O)c2csc(N)n2)C(=O)N1S(=O)(=O)O`, “inactive”.
As to `C=CC(=O)OCC1CCCO1` (stereo not given), the outcome was inactive.
Still for that read-out and setting: for `CCOc1cc(NC(C)=O)ccc1C(=O)OC` the value was “inactive”; for `NC[C@H]1O[C@H](O[C@H]2[C@H](O[C@@H]3O[C@H](CO)[C@@H](O)[C@H]3O)C(O)[C@H](N)C[C@@H]2N)[C@H](N)[C@@H](O)[C@@H]1O` (stereo not given in full), “inactive”.
Regarding `O=c1[nH]cnc2c1ncn2[C@@H]1O[C@H](CO)[C@@H](O)[C@H]1O`, the outcome was inactive.
Usually AC50 stands for the midpoint of the concentration-response curve, whichever way the signal moves. On to `CC[C@]1(O)C[C@H]2CN(CCc3c([nH]c4ccccc34)[C@@](C(=O)OC)(c3cc4c(cc3OC)N(C=O)[C@H]3[C@@](O)(C(=O)OC)[C@H](OC(C)=O)[C@]5(CC)C=CCN6CC[C@]43[C@@H]65)C2)C1`, for which the AC50 was 4.86 nM (active).
`COC(=O)Nc1nc2ccc(C(=O)c3ccccc3)cc2[nH]1`: the result was inactive.
Still for that read-out and setting: for `CC(=O)c1ccc(Cl)c(Cl)c1Cl` the value was “inactive”; for `CC(Cc1cccc(C(F)(F)F)c1)NCCOC(=O)c1ccccc1` (stereo not given), “inactive”.
On the same count and under the same terms, as for `Cc1cc(=O)c(C(=O)N[C@@H](C(=O)N[C@@H]2C(=O)N3C(C(=O)O)=C(CSc4nnnn4C)CS[C@H]23)c2ccc(O)cc2)c[nH]1`, the entry is “inactive”.
For the molecule `NC(=O)Nc1nc2ccccc2[nH]1`, the outcome was inactive.
Still for that read-out and setting: for `CC(=O)NC[C@H]1CN(c2ccc(N3CCOCC3)c(F)c2)C(=O)O1` the value was “inactive”; for `Cc1ccc(Cl)c(N)c1Cl`, “inactive”; for `CCOc1ccc(S(=O)(=O)O)c2cccnc12`, “inactive”.
`NC(=O)c1ccc[n+]([C@@H]2O[C@H](COP(=O)([O-])OP(=O)(O)OC[C@H]3O[C@@H](n4cnc5c(N)ncnc54)[C@H](O)[C@@H]3O)[C@@H](O)[C@H]2O)c1`: the outcome was inactive.
On the same count and under the same terms, for `NC1[C@H]2CN(c3nc4c(cc3F)c(=O)c(C(=O)O)cn4-c3ccc(F)cc3F)C[C@@H]12` (stereo not given in full) the value was “inactive”; for `C=CC(=O)[O-].C=CC(=O)[O-].[Zn+2]`, “inactive”; for `CCCOC(=O)c1ccccc1O`, “inactive”.
On the same count and under the same terms, as for `CN(C)c1ccc(SC#N)cc1`, the entry is “inactive”; as for `NS(=O)(=O)c1ccc(C(=O)O)cc1`, “inactive”; as for `CC(CN1c2ccccc2Sc2cccnc21)N(C)C` (stereo not given), “inactive”.
Consider `CC1(C)Cc2cccc(N)c2O1`, for which the result was inactive.
In the case of `CC(C)(C)C(=O)OCC(=O)[C@H]1CC[C@H]2[C@@H]3CCC4=CC(=O)CC[C@]4(C)[C@H]3CC[C@]12C`, the result was inactive.
Still for that read-out and setting: for `NC(=O)CC[C@@H]1NC(=O)[C@H](Cc2ccccc2)NC(=O)[C@H](Cc2ccc(O)cc2)NC(=O)[C@@H](N)CSSC[C@@H](C(=O)N2CCC[C@H]2C(=O)N[C@@H](CCCN=C(N)N)C(=O)NCC(N)=O)NC(=O)[C@H](CC(N)=O)NC1=O` the value was “inactive”; for `CN1c2c(nc(N)[nH]c2=O)NCC1CNc1ccc(C(=O)NC(CCC(=O)O)C(=O)O)cc1` (stereo not given), “inactive”.
In the case of `CCCCCC(N)=O`, the result was inactive.
In the case of `COc1cc(C(=S)N2CCOCC2)ccc1O`, the outcome was inactive.
Same read-out and setting: for `NS(=O)(=O)c1cc(-c2nn[nH]n2)c(NCc2cccs2)cc1Cl` the value was “inactive”; for `Cc1cc(O)ccc1O`, “inactive”.
As for `C[n+]1ccn(Cc2ccccc2)c1`, the result was inactive.
On to `NC(=O)CC[C@@H](N)C(=O)O`, for which the outcome was inactive.
The same measure, in the same setting: as for `C=CC(=O)OCCOCC(CC)(COCCOC(=O)C=C)COCCOC(=O)C=C`, the entry is “inactive”; as for `NC(=O)Cc1cccc2ccccc12`, “inactive”; as for `O=[N+]([O-])c1ccc(Oc2ccc([N+](=O)[O-])cc2)cc1`, “inactive”.

Test system in a further test: not listed separately
As to the kind of experiment: TOX21_p53_BLA_p5_viability: Viability Assessment in the Tox21 HCT-116 p53 Agonism Beta-lactamase Assay, Phase 5 (AID 2283600). The essentials: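 After the 460/530 nm beta-lactamase measurement, the wells received an ATP-detection luciferase reagent; signal was read 30 min later at RT. Compound treatment lasted 16 h on cells pre-incubated 5 h post-seeding.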
Consider `NS(=O)(=O)c1cc2c(cc1Cl)NC(C(Cl)Cl)NS2(=O)=O` (stereo not given), for which the result was inactive.
The same measure, in the same setting: as for `CC(C)OC(=O)CCC(=O)OC(C)C`, the entry is “inactive”; as for `C[C@]12CC[C@@H]3c4ccc(OC(=O)c5ccccc5)cc4CC[C@H]3[C@@H]1CC[C@@H]2O`, “inactive”.
On the same count and under the same terms, for `NC(=O)OC[C@@H]1[C@H](NC(=O)/C(=N\OCC(=O)O)c2csc(N)n2)C(=O)N1S(=O)(=O)O` the value was “inactive”; for `CCOc1cc(NC(C)=O)ccc1C(=O)OC`, “inactive”.
The same measure, in the same setting: for `CC[C@]1(O)C[C@H]2CN(CCc3c([nH]c4ccccc34)[C@@](C(=O)OC)(c3cc4c(cc3OC)N(C=O)[C@H]3[C@@](O)(C(=O)OC)[C@H](OC(C)=O)[C@]5(CC)C=CCN6CC[C@]43[C@@H]65)C2)C1` the value was “inactive”.
Consider `CC(=O)c1ccc(Cl)c(Cl)c1Cl`, for which the molecule was classed as inactive.
The same measure, in the same setting: as for `CC(Cc1cccc(C(F)(F)F)c1)NCCOC(=O)c1ccccc1` (stereo not given), the entry is “inactive”; as for `Cc1cc(=O)c(C(=O)N[C@@H](C(=O)N[C@@H]2C(=O)N3C(C(=O)O)=C(CSc4nnnn4C)CS[C@H]23)c2ccc(O)cc2)c[nH]1`, “inactive”.
On the same count and under the same terms, for `NC(=O)Nc1nc2ccccc2[nH]1` the value was “inactive”; for `CCOc1ccc(S(=O)(=O)O)c2cccnc12`, “inactive”; for `C=CC(=O)[O-].C=CC(=O)[O-].[Zn+2]`, “inactive”.
The same measure, in the same setting: as for `CCCOC(=O)c1ccccc1O`, the entry is “inactive”.
In the case of `NS(=O)(=O)c1ccc(C(=O)O)cc1`, the result was inactive.
Still for that read-out and setting: for `CC1(C)Cc2cccc(N)c2O1` the value was “inactive”.
Take `CC(C)(C)C(=O)OCC(=O)[C@H]1CC[C@H]2[C@@H]3CCC4=CC(=O)CC[C@]4(C)[C@H]3CC[C@]12C`: the result was inactive.
Still for that read-out and setting: as for `CN1c2c(nc(N)[nH]c2=O)NCC1CNc1ccc(C(=O)NC(CCC(=O)O)C(=O)O)cc1` (stereo not given), the entry is “inactive”; as for `CCCCCC(N)=O`, “inactive”; as for `COc1cc(C(=S)N2CCOCC2)ccc1O`, “inactive”.
Turning to `NS(=O)(=O)c1cc(-c2nn[nH]n2)c(NCc2cccs2)cc1Cl`, the call was inactive.
For `Cc1cc(O)ccc1O`, the call was inactive.
Still for that read-out and setting: for `C[n+]1ccn(Cc2ccccc2)c1` the value was “inactive”; for `NC(=O)CC[C@@H](N)C(=O)O`, “inactive”.
The same measure, in the same setting: for `C=CC(=O)OCCOCC(CC)(COCCOC(=O)C=C)COCCOC(=O)C=C` the value was “inactive”.
On the same count and under the same terms, as for `NC(=O)Cc1cccc2ccccc12`, the entry is “inactive”; as for `O=[N+]([O-])c1ccc(Oc2ccc([N+](=O)[O-])cc2)cc1`, “inactive”.
